Reference: PubChem BioAssay (NCI)
This is part of a sample that, as a whole, favours compounds with a hit. Of some 83,000 tested, about 20% had one in any assay.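 Negative percent growth values reflect cell death: -40 means 40% of the cells present at the start died, and -100 means all died.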 A number with no mark means an inactive call. Active and inactive are the calls of the source. How the source made its calls: active means growth percent below 10; inactive means the rest.

Assays:
Assay in all cases: NCI-60 one-dose screen, 48 h (100 = growth as untreated, 0 = no growth, -100 = all killed)
Details in all cases: 10 µM
NCI-H23 lung = tested on: NCI-H23 lung
NCI-H226 lung = tested on: NCI-H226 lung
HOP-62 NSCLC = tested on: HOP-62 NSCLC
NCI-H460 lung = tested on: NCI-H460 lung
HOP-92 NSCLC = tested on: HOP-92 NSCLC
NCI-H522 lung = tested on: NCI-H522 lung
A549/ATCC NSCLC = tested on: A549/ATCC NSCLC
786-0 renal = tested on: 786-0 renal
COLO 205 colon = tested on: COLO 205 colon
DU-145 prostate = tested on: DU-145 prostate
MALME-3M melanoma = tested on: MALME-3M melanoma
MDA-MB-231 breast = tested on: MDA-MB-231 breast
RXF 393 renal = tested on: RXF 393 renal
SF-268 CNS = tested on: SF-268 CNS
SF-295 CNS = tested on: SF-295 CNS
SF-539 CNS = tested on: SF-539 CNS
UACC-257 melanoma = tested on: UACC-257 melanoma
M14 melanoma = tested on: M14 melanoma
K-562 leukemia = tested on: K-562 leukemia

Structure (SMILES): CCN(CC)CCOc1ccc(C(=C(C)c2ccccc2)c2ccc(OCCN(CC)CC)cc2)cc1
- growth (NCI-H23 lung): 19.9%
- growth (NCI-H226 lung): 71%
- growth (HOP-62 NSCLC): -44.3% (active)
- growth (NCI-H460 lung): 4.41% (active)
- growth (HOP-92 NSCLC): -21.3% (active)
- growth (NCI-H522 lung): 3.11% (active)
- growth (A549/ATCC NSCLC): 15.2%
- growth (786-0 renal): -51.6% (active)
- growth (COLO 205 colon): -88.2% (active)
- growth (DU-145 prostate): 41.4%
- growth (MALME-3M melanoma): -100% (active)
- growth (MDA-MB-231 breast): -60.4% (active)
- growth (RXF 393 renal): -74.5% (active)
- growth (SF-268 CNS): 11.6%
- growth (SF-295 CNS): -63.6% (active)
- growth (SF-539 CNS): -98.1% (active)
- growth (UACC-257 melanoma): -83.4% (active)
- growth (M14 melanoma): -53.5% (active)

Structure (SMILES): O=C(CNc1nc(-c2ccccc2)cs1)Nc1cccc([N+](=O)[O-])c1
- growth (NCI-H23 lung): -92.5% (active)
- growth (NCI-H226 lung): -42.5% (active)
- growth (HOP-62 NSCLC): -76.2% (active)
- growth (NCI-H460 lung): 4.92% (active)
- growth (HOP-92 NSCLC): -49.2% (active)
- growth (A549/ATCC NSCLC): -72.7% (active)
- growth (786-0 renal): -85.1% (active)
- growth (COLO 205 colon): -64.1% (active)
- growth (DU-145 prostate): -98.6% (active)
- growth (K-562 leukemia): 8.88% (active)
- growth (MALME-3M melanoma): -90.5% (active)
- growth (MDA-MB-231 breast): -88.7% (active)
- growth (SF-268 CNS): -57.7% (active)
- growth (SF-295 CNS): -94.2% (active)
- growth (SF-539 CNS): -100% (active)
- growth (UACC-257 melanoma): -71.5% (active)
- growth (M14 melanoma): -87.6% (active)

Structure (SMILES): O=C(NO)c1ccc(-c2nc3ccc4[nH]ncc4c3c3c2CCCC3)cc1
- growth (NCI-H23 lung): -56.7% (active)
- growth (NCI-H226 lung): -28.8% (active)
- growth (HOP-62 NSCLC): 0.238% (active)
- growth (NCI-H460 lung): -43.4% (active)
- growth (HOP-92 NSCLC): -16.6% (active)
- growth (NCI-H522 lung): -43% (active)
- growth (A549/ATCC NSCLC): 6.83% (active)
- growth (786-0 renal): -8.73% (active)
- growth (COLO 205 colon): -20.1% (active)
- growth (DU-145 prostate): 1.34% (active)
- growth (K-562 leukemia): 10.1%
- growth (MALME-3M melanoma): -80.5% (active)
- growth (MDA-MB-231 breast): -27.6% (active)
- growth (SF-268 CNS): -53.6% (active)
- growth (SF-295 CNS): -17.9% (active)
- growth (SF-539 CNS): -97.4% (active)
- growth (UACC-257 melanoma): -18.8% (active)
- growth (M14 melanoma): -62.5% (active)

Structure (SMILES): COc1ccc(C(=O)/C=C/c2ccc(Cl)c(C(F)(F)F)c2)cc1S(N)(=O)=O
- growth (NCI-H23 lung): -86.5% (active)
- growth (NCI-H226 lung): -95.3% (active)
- growth (HOP-62 NSCLC): -84% (active)
- growth (NCI-H460 lung): -79.2% (active)
- growth (HOP-92 NSCLC): -68.8% (active)
- growth (NCI-H522 lung): -83.2% (active)
- growth (A549/ATCC NSCLC): -78.1% (active)
- growth (786-0 renal): -85.6% (active)
- growth (COLO 205 colon): -71.5% (active)
- growth (DU-145 prostate): -20.9% (active)
- growth (K-562 leukemia): 5.18% (active)
- growth (MALME-3M melanoma): -97.9% (active)
- growth (MDA-MB-231 breast): -100% (active)
- growth (SF-268 CNS): -40.5% (active)
- growth (SF-295 CNS): -100% (active)
- growth (SF-539 CNS): -100% (active)
- growth (UACC-257 melanoma): -78.2% (active)
- growth (M14 melanoma): -87.5% (active)

Structure (SMILES): CCOC(=O)N/C(=C1/OCCN1C)[P+](c1ccccc1)(c1ccccc1)c1ccccc1
- growth (NCI-H23 lung): 85.8%
- growth (NCI-H226 lung): 93.1%
- growth (HOP-62 NSCLC): 97.6%
- growth (NCI-H460 lung): 86.7%
- growth (HOP-92 NSCLC): 59.1%
- growth (NCI-H522 lung): 54.2%
- growth (A549/ATCC NSCLC): 89%
- growth (786-0 renal): 101%
- growth (COLO 205 colon): 41.3%
- growth (DU-145 prostate): 93%
- growth (K-562 leukemia): 41.2%
- growth (MALME-3M melanoma): 71%
- growth (MDA-MB-231 breast): 59.9%
- growth (SF-268 CNS): 103%
- growth (SF-295 CNS): 88.1%
- growth (SF-539 CNS): 78.1%
- growth (UACC-257 melanoma): 27.8%
- growth (M14 melanoma): 90.9%

Structure (SMILES): N#Cc1c(NC(=O)c2ccc(C(F)(F)F)c(Cl)c2)sc2c1CCC(=O)C2
- growth (NCI-H23 lung): -60.9% (active)
- growth (NCI-H226 lung): -26.4% (active)
- growth (HOP-62 NSCLC): -56.5% (active)
- growth (NCI-H460 lung): -10.1% (active)
- growth (HOP-92 NSCLC): -55.3% (active)
- growth (NCI-H522 lung): -71.2% (active)
- growth (A549/ATCC NSCLC): 19.3%
- growth (786-0 renal): -48.2% (active)
- growth (COLO 205 colon): -94% (active)
- growth (DU-145 prostate): 19.5%
- growth (K-562 leukemia): 0.454% (active)
- growth (MALME-3M melanoma): -56.9% (active)
- growth (MDA-MB-231 breast): -87.5% (active)
- growth (RXF 393 renal): -86.3% (active)
- growth (SF-268 CNS): -22.7% (active)
- growth (SF-295 CNS): -88.9% (active)
- growth (SF-539 CNS): -87.6% (active)
- growth (UACC-257 melanoma): -23.3% (active)
- growth (M14 melanoma): -68.8% (active)

Structure (SMILES): COc1ccc(CN2[C@@H](C(=O)NCc3ccc(C(=O)NO)cc3)Cc3c([nH]c4ccccc34)[C@@H]2C)cc1
- growth (NCI-H23 lung): 15.2%
- growth (NCI-H226 lung): 45.8%
- growth (HOP-62 NSCLC): 37.7%
- growth (HOP-92 NSCLC): 2.77% (active)
- growth (NCI-H522 lung): -5.15% (active)
- growth (A549/ATCC NSCLC): 41.6%
- growth (786-0 renal): 39.7%
- growth (COLO 205 colon): -12.6% (active)
- growth (DU-145 prostate): 18.6%
- growth (K-562 leukemia): 12%
- growth (MALME-3M melanoma): 0.926% (active)
- growth (MDA-MB-231 breast): 13%
- growth (SF-268 CNS): 24.8%
- growth (SF-295 CNS): 6.57% (active)
- growth (SF-539 CNS): 17.2%
- growth (UACC-257 melanoma): 32.1%
- growth (M14 melanoma): 23.3%

Structure (SMILES): O=C(Cn1cc(CSc2nnc3oc4ccccc4n23)nn1)Nc1cccc(Cl)c1
- growth (NCI-H23 lung): 60.2%
- growth (NCI-H226 lung): 65%
- growth (NCI-H460 lung): 91.1%
- growth (HOP-92 NSCLC): 52.1%
- growth (A549/ATCC NSCLC): 62.9%
- growth (786-0 renal): 93.3%
- growth (COLO 205 colon): 97.8%
- growth (DU-145 prostate): 85.6%
- growth (MALME-3M melanoma): 72.8%
- growth (MDA-MB-231 breast): 63.4%
- growth (RXF 393 renal): 76.8%
- growth (SF-268 CNS): 71.8%
- growth (SF-295 CNS): 66.8%
- growth (SF-539 CNS): 70.6%
- growth (UACC-257 melanoma): 71%
- growth (M14 melanoma): 87.8%

Structure (SMILES): COc1ccc(CN2[C@H](C(=O)NCc3ccc(C(=O)NO)cc3)Cc3c([nH]c4ccccc34)[C@H]2C2CC2)cc1
- growth (NCI-H23 lung): 52.3%
- growth (NCI-H226 lung): 55.8%
- growth (HOP-62 NSCLC): 63.1%
- growth (NCI-H460 lung): 33.6%
- growth (HOP-92 NSCLC): 40.1%
- growth (NCI-H522 lung): 22.2%
- growth (A549/ATCC NSCLC): 61.3%
- growth (786-0 renal): 61.7%
- growth (COLO 205 colon): 47.3%
- growth (DU-145 prostate): 57%
- growth (K-562 leukemia): 26.2%
- growth (MALME-3M melanoma): 30.4%
- growth (MDA-MB-231 breast): 54.5%
- growth (SF-268 CNS): 64.9%
- growth (SF-295 CNS): 45.5%
- growth (SF-539 CNS): 41.6%
- growth (UACC-257 melanoma): 43.4%
- growth (M14 melanoma): 49.6%
